Rows were chosen to be rich in hits. Some 14% of all compounds tested hit in one or more screens of this group.
USP28 inh: inhibitors of human USP28 deubiquitinase | inhibition, % at 25 µM | 3% of 47,000 active | Ubiquitin carboxyl-terminal hydrolase 28 (Homo sapiens), Q96RU2 | purified USP28, Ub-rhodamine cleavage fluorescence, 30 min
USP17 inh: inhibitors of human USP17 deubiquitinase. purified USP17, Ub-rhodamine cleavage fluorescence, 3 h. 6.5% of 47,000 active. inhibition, % at 50 µM. Ubiquitin carboxyl-terminal hydrolase 17-like protein 5 (Homo sapiens), A8MUK1. AID 1645855, 2021
Target sequence (A8MUK1 whole entry, looked up): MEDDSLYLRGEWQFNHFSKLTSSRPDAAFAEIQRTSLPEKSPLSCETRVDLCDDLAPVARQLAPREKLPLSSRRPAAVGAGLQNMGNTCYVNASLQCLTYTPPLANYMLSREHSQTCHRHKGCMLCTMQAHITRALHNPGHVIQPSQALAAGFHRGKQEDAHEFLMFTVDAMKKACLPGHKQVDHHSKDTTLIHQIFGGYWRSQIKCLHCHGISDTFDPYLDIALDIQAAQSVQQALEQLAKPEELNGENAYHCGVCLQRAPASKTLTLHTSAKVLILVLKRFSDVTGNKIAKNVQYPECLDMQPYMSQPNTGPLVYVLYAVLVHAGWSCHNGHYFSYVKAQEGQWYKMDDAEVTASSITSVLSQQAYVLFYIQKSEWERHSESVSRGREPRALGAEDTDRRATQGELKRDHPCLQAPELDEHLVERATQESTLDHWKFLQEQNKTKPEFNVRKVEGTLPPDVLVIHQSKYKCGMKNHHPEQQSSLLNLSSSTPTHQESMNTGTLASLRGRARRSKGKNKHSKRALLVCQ
USP8 block: inhibitors of human USP8 deubiquitinase | Ubiquitin carboxyl-terminal hydrolase 8 (Homo sapiens), P40818 | purified USP8, Ub-rhodamine cleavage fluorescence, 30 min | inhibition, % at 20 µM | 4.2% of 47,000 active | AID 1645853, 2021
USP30 block: inhibitors of human USP30 deubiquitinase | inhibition, % at 25 µM | Ubiquitin carboxyl-terminal hydrolase 30 (Homo sapiens), Q70CQ3 | purified USP30, Ub-rhodamine cleavage fluorescence | AID 1645860, 2021 | 5.3% of 47,000 active
USP10 inh: inhibitors of human USP10 deubiquitinase; purified USP10, Ub-rhodamine fluorescence, 60 min; inhibition, % at 20 µM; 1.1% of 47,000 active; AID 1645856, 2021
The depositor's hits bear a star; x = no result shown. No stated cut-off is given here; in the data, active means inhibition above about 30%; inactive means the rest.

SMILES	USP28 inh	USP17 inh	USP8 block	USP30 block	USP10 inh
COc1ccccc1NS(=O)(=O)c1cc(NC(=O)CCC(=O)c2ccc(F)cc2)ccc1C	-17	-121	-19	-103	-6
CC(=O)c1ccc(NC(=O)CCn2c(=O)c3cccn3c3ccccc32)cc1	-1	43*	29	-245	22
CCC(=O)NC1CCN(c2nc3c(s2)c(C)nn3-c2ccc(OC)cc2)CC1	-5	-3	-4	-13	-3
Cc1ccc(C(=O)Nc2ncnc3oc(-c4ccccc4)c(-c4ccccc4)c23)cc1	20	25	61*	10	8
COc1ccc(CC(NC(C)=O)C(=O)NC2CCN(C(=O)C3CC3)CC2)cc1 (centres undefined)	5	-22	-192	26	1
COc1cc(OC)cc(-n2c(=O)c3sccc3n(CC(=O)c3ccc(Cl)cc3)c2=O)c1	11	35*	-1	30*	9
CCOC(=O)c1cc(NC(=O)COc2ccccc2)ccc1N1CCOCC1	-1	-3	1	17	0
O=C(Cn1cc(C(=O)C2CCCCC2)c2ccccc21)NCCOc1ccc(Cl)cc1	4	10	9	3	3
NS(=O)(=O)c1ccc(CCNC(=O)Cc2cc(-c3ccc(F)cc3)on2)cc1	2	8	48*	-12	-3
COc1ccc(CC(=O)NC2CC3(CCOCC3)Oc3ccccc32)cc1 (centres undefined)	-4	-2	-1	0	1
Cn1cc(-c2ccncc2)cc1C(=O)N1CCC2(CC1)OCCO2	5	9	10	19	1
Cc1cc(C)c2cc(CN(C(=O)Nc3ccc(F)cc3)C3CCCC3)c(=O)[nH]c2c1	-14	0	-1	-2	-1
COc1ccccc1/C=C(/C(=O)N1CCN(Cc2ccc3c(c2)OCO3)CC1)c1ccccc1	14	15	11	42*	10
Cc1ccc(CNC(=O)CN2C(=O)c3ccccc3C2c2c(-c3ccccc3)[nH]c3ccccc23)o1 (centres undefined)	4	37*	23	-15	-10
CC(=O)Nc1cc2cc(-n3cccc3)ccc2oc1=O	9	59*	27	-7	7
Cc1ccc(NC(=O)c2cc(-c3ccncc3)n[nH]2)c(C)c1	6	2	3	16	0
COc1cccc(CNC(=O)C2CCCN(S(=O)(=O)N3CCCCCC3)C2)c1OC (centres undefined)	9	5	9	15	1
COc1c(O)c2c(=O)cc(OC)c3c4c(OC)cc(=O)c5c(O)c(OC)c(CC(C)OC(=O)c6ccc(O)cc6)c(c(c1CC(C)OC(=O)Oc1ccc(O)cc1)c23)c54 (centres undefined)	-18	-3	-243	-341	-14
Cc1cccc2c(=O)n(C)c(CCC(=O)NCc3cc(F)ccc3F)nc12	9	38*	5	45*	-1
CC1Cc2ccccc2N1Cc1cc[nH]c(=O)c1 (centres undefined)	-85	-34	45*	-311	-9
Cc1c(C(=O)Nc2ccc(F)cc2)nnn1-c1cccc(F)c1	10	29	21	37*	4
CCOc1ccc2oc(C)c(C(=O)Nc3ccccc3CC)c2c1	-7	4	-3	7	2
N#Cc1cccc(C(=O)Nc2ccc([C@H]3OCC(=O)N[C@@H]3CO)cc2)c1	5	39*	16	37*	4
O=S(=O)(c1ccccc1)N1CCC2(CC1)NCCN=C2NCc1ccc2c(c1)OCO2	-10	-1	-2	-3	-2
COc1cccc(-n2cnc3cc(C(=O)NCCc4ccccc4)ccc3c2=O)c1	0	0	54*	-21	-5
SMILES	USP28 inh	USP17 inh	USP8 block	USP30 block	USP10 inh
CCN1C(=O)COc2cc(-c3noc(C(=O)NCc4ccccn4)n3)ccc21	1	8	-50	24	0
Cc1nn(-c2ccc(F)cc2)c(Cl)c1C(=O)NC1CCCc2ccccc21 (centres undefined)	0	6	-7	-22	-1
Cc1ccc(S(=O)(=O)N2CCN(C(=O)CN3CCc4ccccc43)CC2)c(C)c1	10	26	16	4	-5
CS(=O)(=O)c1cccc(C(=O)Nc2sc3c(c2C(N)=O)CCCC3)c1	0	36*	10	15	20
CC(C)OC(=O)c1cc2c(ccn2C)n1CC(=O)N(Cc1ccc(Cl)cc1)c1ccccc1	8	12	67*	-48	-4
Cc1ccc(C(=O)c2cn(CC(=O)Nc3ccccc3)c3ccccc3c2=O)cc1	23	37*	97*	35*	46*
COc1ccc(NC(=O)c2ccccc2OCC(=O)Nc2ccccc2C(F)(F)F)c(C)c1	-1	79*	52*	-1	5

Source: PubChem
